The results in this text go back to ChEMBL document CHEMBL4513216, “Probing the Open Global Health Chemical Diversity Library for Multistage-Active Starting Points for Next-Generation Antimalarials” (ACS Infect Dis, 2020).

SMILES strings stand for the structures. Out of some 69,000 compounds screened, about 8,600 (12%) showed an effect of 50% or more. This excerpt belongs to a sample that is enriched for strong results.

The experiment deals with Plasmodium berghei. Nature of the experiment: Screen against P. berghei liver stage (PbLuc), transformed with Luciferase, at 10uM. The format is functional, HepG2. As to conditions: tested at 10 uM.
`CCc1nnc(CN(CC)C(=O)C(C)n2ccnc2C(C)C)o1` (stereo not given): the INHIBITION turned out to be 30.3%.

Consider `COc1c(CNCc2ccnc(N3CCCC3)c2)c(C)nn1C`, for which the INHIBITION was determined as -8.3%.

Turning to `O=C(NCc1ccc2c(c1)OCO2)c1ccc(N2CCCCCC2)nc1`, the INHIBITION was determined as -4.99%.

Regarding `CC(C)n1nc(CN2CCCC2=O)c2c1CN(C(=O)c1ccno1)C2`, the INHIBITION is 27.5%.

With `c1ccc2c(c1)CN(c1ncnc3c1CCNC3)CCO2`, the INHIBITION came out at 25.9%.

For `Cc1cccc(OCC(O)CN2CCC(c3ccn[nH]3)CC2)c1` (stereo not given), the INHIBITION is 42%.

Regarding `Cc1cc(F)ccc1CCNC(=O)NCC(C)N1CCOCC1` (stereo not given), the INHIBITION turned out to be 11.1%.

Regarding `c1cnn(CC2CCCN2c2ncnc3c2CCC3)c1` (stereo not given), the INHIBITION is 59.7%.

Turning to `CC(C)N1[C@H](Cn2cncn2)C[C@@H]2CN(Cc3nccn3C)CC[C@@H]21`, the INHIBITION was 37.6%.

As for `CCn1ncc(CN2C[C@@H]3CCCN3C[C@@H]2CCSC)c1C`, the INHIBITION came out at 46%.

As to `COCc1ncc(CN2CCC(Oc3ccc(OC)cc3)CC2)cn1`, the INHIBITION is recorded as 56%.

For `CCNc1nc(C)c(C(=O)N(C)Cc2nc(CC)no2)s1`, the INHIBITION is 20.9%.

As for `COCCCNC(=O)c1cc(-c2ccc(OC)cc2)nn1C`, the INHIBITION amounted to 3.19%.

Consider `COc1ccc(CN2CCC[C@@H]3CN(C(=O)c4ccco4)C[C@@H]32)cc1`, for which the INHIBITION was 29%.

For the compound `O=C1COc2ccc(C(=O)NS(=O)(=O)c3ccccc3F)cc2N1`, the INHIBITION amounted to 14.1%.

In the case of `O=C(NCc1nnc2n1CCCCC2)N(Cc1ccncc1)C1CC1`, the INHIBITION was 26.5%.

Consider `CC(Cc1ccco1)NC(=O)Nc1ccc(N2CCCC2)nc1` (stereo not given), for which the INHIBITION came out at 21.425%.

Consider `N#Cc1cccc(CS(=O)(=O)NCCC(O)c2ccccc2)c1` (stereo not given), for which the INHIBITION is reported as 24.5%.

Take `Cc1nc(N2CCCC2)nc2c1CCN(C(=O)NC1CCCC1)CC2`: the INHIBITION came to -6.23%.

With `COC[C@@H]1CCC[C@@]12CN(Cc1ccco1)CCO2`, the INHIBITION is -0.813%.

Turning to `Cc1nc(C)n(CC2CN(Cc3cccc(C#N)c3)CCO2)n1` (stereo not given), the INHIBITION worked out at 10.5%.

`COc1ccc(-c2noc(CNC(C)Cn3cccn3)n2)c(OC)c1` (stereo not given): the INHIBITION was 53.8%.

With `CNS(=O)(=O)c1cccc(C(C)NCc2ccc(F)c(F)c2)c1` (stereo not given), the INHIBITION is 59.4%.

`CCN1CCO[C@@H]2CN(C(=O)c3ccc4[nH]ccc4c3)CC[C@@H]2C1`: the INHIBITION is on record as 52.1%.

As for `CC(=O)N1CCC2(CCN(CC3CCCCC3)C2)CC1`, the INHIBITION was determined as 51.9%.

For `CCOCc1cccc(NC(=O)C2COCCO2)c1` (stereo not given), the INHIBITION is 59.3%.

As to `CC(=O)N(Cc1ncc(C)o1)C1CCN(CCc2cccs2)C1` (stereo not given), the INHIBITION is 12.7%.

Take `CC1(C2CCN(CC(N)=O)CC2)CN(Cc2ccccc2)C(=O)O1` (stereo not given): the INHIBITION came out at 1.5%.

With `Cc1ccc(NC(=O)C2CSCN2C(=O)c2cccnc2)c(C)c1` (stereo not given), the INHIBITION came out at 0.8%.

On to `OC1(CN2CCC(Cc3ncccn3)CC2)CCCCC1`, for which the INHIBITION was 14.6%.

`CCCc1nnc(N2CC[C@](C)(O)[C@H](C)C2)s1`: the INHIBITION is listed as -50.3%.

Take `Cn1ccnc1C(=O)NC[C@@H]1OC[C@H]2CN(CC3CC3)CC[C@H]21`: the INHIBITION is recorded as 20.4%.

As for `CCOc1nn(CC)cc1-c1nnc(SCC)n1C`, the INHIBITION is given as 15%.

As to `CC(O)(CNC(=O)c1cccnc1-n1cccn1)c1cccs1` (stereo not given), the INHIBITION is listed as 35.4%.

For `Cc1nn(CCN2CCSCC2)cc1CNCC1CC1`, the INHIBITION is -22%.

With `CCc1cnc(NCC(C)Oc2cccnc2)nc1` (stereo not given), the INHIBITION is on record as -5.19%.

As for `Cc1ccc(CCCC(=O)N2CCCC(CS(N)(=O)=O)C2)s1` (stereo not given), the INHIBITION was found to be 9.79%.

As to `CC(C)Cc1cc(CNC(=O)c2cccc3c2OCC3)no1`, the INHIBITION is 52.6%.

In the case of `CC(C)c1cc(N2CCC[C@H](N)C2)n2nccc2n1`, the INHIBITION came out at 13%.

In the case of `CN1CCC(c2cccc(C(=O)N(C)C)n2)CC1`, the INHIBITION came out at 16.5%.

For the compound `Cc1nc(CN(C)C2CCN(Cc3nc(C4CC4)no3)C2)no1` (stereo not given), the INHIBITION is listed as 40.9%.

For `c1ccc(OCCSC2=NCCN2)cc1`, the INHIBITION was determined as 35%.

Regarding `O=C1OCCC1N1CCN(c2cnccn2)CC1` (stereo not given), the INHIBITION is listed as 3.69%.

In the case of `COc1cccc(C(=O)N2CCCC(C(=O)CCc3ccccc3)C2)c1` (stereo not given), the INHIBITION was found to be 65%.

On to `N#CC1(C(=O)N2CCOC(c3ccc(F)cc3)C2)CCCCC1` (stereo not given), for which the INHIBITION is on record as -14.2%.

With `CCCC(=O)NCc1cccc(C(=O)OC)c1`, the INHIBITION came out at 51.4%.

Regarding `CN(Cc1ncc[nH]1)CC(c1cccs1)N1CCOCC1` (stereo not given), the INHIBITION is given as 12.8%.

For `O=c1[nH]c2c(c(=O)n1C1CCCCC1)CCC2Nc1ccccn1` (stereo not given), the INHIBITION was found to be 24.2%.

For `CCC(C)[C@H](N)c1nnc(SCC(=O)Nc2ccc(C)cc2C)o1` (stereo not given in full), the INHIBITION is 40.4%.

On to `COCCCNS(=O)(=O)c1cccc(CSC)c1`, for which the INHIBITION came to -15.7%.

On to `Cc1cc(C)n(Cc2cc(C(=O)N3CCCC3c3nccs3)n[nH]2)n1` (stereo not given), for which the INHIBITION is reported as 10.7%.

Take `Fc1cnc(N2CCC3(CC2)CC(OCc2cccnc2)CO3)nc1` (stereo not given): the INHIBITION worked out at 30.5%.

Consider `CCc1cc(NCCCc2nc(C)no2)nc(-c2ccncc2)n1`, for which the INHIBITION stood at 17.6%.

Take `CN(C(=O)Cc1c[nH]c2ccccc12)C1CCN(c2ccccn2)CC1`: the INHIBITION was 53.8%.

For the compound `C=C(C)COc1ccc(C(CC(=O)OC)c2oc(C)cc(=O)c2O)cc1` (stereo not given), the INHIBITION is reported as -24.7%.

With `COCC1CN(S(C)(=O)=O)Cc2ncn(CC3CC3)c21` (stereo not given), the INHIBITION is recorded as -3.1%.

As for `CC(C)c1ncc(CN2CCC(CO)C2)cn1` (stereo not given), the INHIBITION is 8.72%.

Take `CN(C)C1COC2(CCN(Cc3nccs3)CC2)C1` (stereo not given): the INHIBITION was 11.5%.

With `CN(Cc1ccccn1)C1CCCN(c2cccnn2)C1` (stereo not given), the INHIBITION was 7.12%.

As for `O=C(NCCc1ccc(F)cc1)NCC(O)c1cccc(F)c1` (stereo not given), the INHIBITION amounted to 18.2%.

On to `CC(=O)N1CCCC1c1nc(CN(C)C(=O)C(C)C)cc(N(C)C)n1` (stereo not given), for which the INHIBITION came out at 23.9%.

`CCc1nnc2n1CCN(C(=O)CN(CC)CC)C2`: the INHIBITION was 49.8%.

For `CCNC(=O)[C@@H]1C[C@@H](NC(=O)CSC)CN1Cc1ccncc1`, the INHIBITION is on record as 29.6%.

As for `CCn1nc(C)c(CCNC(=O)c2cccc(NCC(=O)O)c2)c1C`, the INHIBITION was 22.3%.

With `Clc1cccc(Cl)c1CN(CCCN1CCOCC1)Cc1cccnc1`, the INHIBITION amounted to 19.3%.

As for `CN1[C@@H]2CC[C@H]1CN(c1nc(-c3ccncc3)nc3c1cnn3C)CC2`, the INHIBITION is recorded as 71.3%.

On to `COCC1(C(=O)N[C@H]2CN(c3nnc(C)s3)C[C@@H]2C2CC2)CCC1`, for which the INHIBITION stood at 64.4%.

For the compound `C/C(NC(=O)c1ccccn1)=C1\C(=O)C[C@@H]2[C@H]1C2(C)C`, the INHIBITION came out at 9.41%.

For `CCc1nnsc1C(=O)NC1CCN(c2ccccn2)CC1`, the INHIBITION is -7.9%.

As for `CNCC[C@H]1CC(C)(C)Oc2ccc(C)cc21`, the INHIBITION is listed as 53%.
